# Data reported in the supplement of paper PMC4022240.
# ± gives the standard deviation.
# B1: H3 112-124 I H A Kme Rme2a V T I M P K D I (peptide)
# chain: IHAKRVTIMPKDI
# B2: H3 112-124 I H A Kme Rme2s V T I M P K D I (peptide)
# chain: IHAKRVTIMPKDI
# B3: H3 112-124 I H A Kme2 R V T I M P K D I (peptide)
# chain: IHAKRVTIMPKDI
# B4: H3 112-124 I H A Kme2 R V T I M P Kac D I (peptide)
# chain: IHAKRVTIMPKDI
# B5: H3 112-124 I H A Kme2 R V T I M P Kme D I (peptide)
# chain: IHAKRVTIMPKDI
# B6: H3 112-124 I H A Kme2 R V T I M P Kme2 D I (peptide)
# chain: IHAKRVTIMPKDI
# B7: H3 112-124 I H A Kme2 R V T I M P Kme3 D I (peptide)
# chain: IHAKRVTIMPKDI
# B8: H3 112-124 I H A Kme2 Rcit V T I M P K D I (peptide)
# chain: IHAKRVTIMPKDI
# B9: H3 112-124 I H A Kme2 Rme V T I M P K D I (peptide)
# chain: IHAKRVTIMPKDI
# B10: H3 112-124 I H A Kme2 Rme2a V T I M P K D I (peptide)
# chain: IHAKRVTIMPKDI
# What was measured:
# Assay in all cases: peptide microarray binding signal (635 nm), min-max normalized on array (fraction of array maximum); higher = stronger binding
# Conditions in all cases: peptide region: H3 112-124
# [1] = target: T1, HaloTag-ATRX ADD domain (163-292)
# T1 chain: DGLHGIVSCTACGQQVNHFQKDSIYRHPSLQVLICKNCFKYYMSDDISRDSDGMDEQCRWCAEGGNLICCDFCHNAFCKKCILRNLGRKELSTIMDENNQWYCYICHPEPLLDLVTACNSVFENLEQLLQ
# Summary of the method: (§1)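 Binding signal is the mean intensity of triplicate spots, min-max scaled within each library. Histone 13-mer peptide–cellulose conjugates were spotted in triplicate on nitrocellulose with a Cy3 tracer and blocked overnight at 4°C. Probing lasted 1 h at 4°C, either with biotin-labelled HaloTag reader fusions (10 nM to 1 μM) and streptavidin-Alexa Fluor 647 or with rabbit histone antibodies (1:10,000 to 1:2,000) and anti-rabbit Alexa 647. An Axon GenePix 4000B read signal at 635 nm and misprints at 532 nm.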
# [2] = target: HaloTag-ING2 PHD (mouse Ing2 200-280)
# Summary of the method: as §1
# [3] = target: anti-H3K4me3 antibody ab8580
# Summary of the method: as §1
# [4] = target: anti-H3K9me3 antibody ab8898
# Summary of the method: as §1
# [5] = peptide modifications: H3K115me1 H3R116me2a, binder concentration: 1:2,000 dilution
# [6] = peptide modifications: H3K115me1 H3R116me2a, binder concentration: 1:10,000 dilution
# [7] = peptide modifications: H3K115me1 H3R116me2s, binder concentration: 1:2,000 dilution
# [8] = peptide modifications: H3K115me1 H3R116me2s, binder concentration: 1:10,000 dilution
# [9] = peptide modifications: H3K115me2, binder concentration: 1:2,000 dilution
# [10] = peptide modifications: H3K115me2, binder concentration: 1:10,000 dilution
# [11] = peptide modifications: H3K115me2 H3K122ac, binder concentration: 1:2,000 dilution
# [12] = peptide modifications: H3K115me2 H3K122ac, binder concentration: 1:10,000 dilution
# [13] = peptide modifications: H3K115me2 H3K122me1, binder concentration: 1:2,000 dilution
# [14] = peptide modifications: H3K115me2 H3K122me1, binder concentration: 1:10,000 dilution
# [15] = peptide modifications: H3K115me2 H3K122me2, binder concentration: 1:2,000 dilution
# [16] = peptide modifications: H3K115me2 H3K122me2, binder concentration: 1:10,000 dilution
# [17] = peptide modifications: H3K115me2 H3K122me3, binder concentration: 1:2,000 dilution
# [18] = peptide modifications: H3K115me2 H3K122me3, binder concentration: 1:10,000 dilution
# [19] = peptide modifications: H3K115me2 H3R116cit, binder concentration: 1:2,000 dilution
# [20] = peptide modifications: H3K115me2 H3R116cit, binder concentration: 1:10,000 dilution
# [21] = peptide modifications: H3K115me2 H3R116me1, binder concentration: 1:2,000 dilution
# [22] = peptide modifications: H3K115me2 H3R116me1, binder concentration: 1:10,000 dilution
# [23] = peptide modifications: H3K115me2 H3R116me2a, binder concentration: 1:2,000 dilution
# [24] = peptide modifications: H3K115me2 H3R116me2a, binder concentration: 1:10,000 dilution
binder,measurement,setting,value
B1,peptide microarray binding signal,"[1]; peptide modifications: H3K115me1 H3R116me2a, binder concentration: 50 nM",0.005172 ± 3.7e-05
same,peptide microarray binding signal,"[1]; peptide modifications: H3K115me1 H3R116me2a, binder concentration: 500 nM",0.0151 ± 0.00091
same,peptide microarray binding signal,"[2]; peptide modifications: H3K115me1 H3R116me2a, binder concentration: 10 nM",0.0102 ± 0.00057
same,peptide microarray binding signal,"[2]; peptide modifications: H3K115me1 H3R116me2a, binder concentration: 100 nM",0.0244 ± 0.0083
same,peptide microarray binding signal,[3]; [5],0.00434 ± 0.00096
same,peptide microarray binding signal,[3]; [6],0.00297 ± 8.7e-05
same,peptide microarray binding signal,[4]; [5],0.0064 ± 0.00053
same,peptide microarray binding signal,[4]; [6],0.00317 ± 0.00013
B2,peptide microarray binding signal,"[1]; peptide modifications: H3K115me1 H3R116me2s, binder concentration: 50 nM",0.00257 ± 2.3e-05
same,peptide microarray binding signal,"[1]; peptide modifications: H3K115me1 H3R116me2s, binder concentration: 500 nM",0.00552 ± 0.00018
same,peptide microarray binding signal,"[2]; peptide modifications: H3K115me1 H3R116me2s, binder concentration: 10 nM",0.004 ± 0.00015
same,peptide microarray binding signal,"[2]; peptide modifications: H3K115me1 H3R116me2s, binder concentration: 100 nM",0.00716 ± 0.00083
same,peptide microarray binding signal,[3]; [7],0.000906 ± 2.8e-05
same,peptide microarray binding signal,[3]; [8],0.00137 ± 1.3e-05
same,peptide microarray binding signal,[4]; [7],0.00156 ± 0.00014
same,peptide microarray binding signal,[4]; [8],0.00127 ± 1.3e-05
B3,peptide microarray binding signal,"[1]; peptide modifications: H3K115me2, binder concentration: 50 nM",0.0058 ± 7e-05
same,peptide microarray binding signal,"[1]; peptide modifications: H3K115me2, binder concentration: 500 nM",0.012 ± 0.0003
same,peptide microarray binding signal,"[2]; peptide modifications: H3K115me2, binder concentration: 10 nM",0.0144 ± 0.00078
same,peptide microarray binding signal,"[2]; peptide modifications: H3K115me2, binder concentration: 100 nM",0.0293 ± 0.0017
same,peptide microarray binding signal,[3]; [9],0.00506 ± 0.00089
same,peptide microarray binding signal,[3]; [10],0.00588 ± 0.00054
same,peptide microarray binding signal,[4]; [9],0.00495 ± 0.00045
same,peptide microarray binding signal,[4]; [10],0.00479 ± 0.00031
B4,peptide microarray binding signal,"[1]; peptide modifications: H3K115me2 H3K122ac, binder concentration: 50 nM",0.00357 ± 5.2e-05
same,peptide microarray binding signal,"[1]; peptide modifications: H3K115me2 H3K122ac, binder concentration: 500 nM",0.006 ± 0.00044
same,peptide microarray binding signal,"[2]; peptide modifications: H3K115me2 H3K122ac, binder concentration: 10 nM",0.0178 ± 0.0029
same,peptide microarray binding signal,"[2]; peptide modifications: H3K115me2 H3K122ac, binder concentration: 100 nM",0.0235 ± 0.0049
same,peptide microarray binding signal,[3]; [11],0.00145 ± 0.00019
same,peptide microarray binding signal,[3]; [12],0.00188 ± 0.00012
same,peptide microarray binding signal,[4]; [11],0.00186 ± 0.00037
same,peptide microarray binding signal,[4]; [12],0.00277 ± 0.00067
B5,peptide microarray binding signal,"[1]; peptide modifications: H3K115me2 H3K122me1, binder concentration: 50 nM",0.00398 ± 8.3e-05
same,peptide microarray binding signal,"[1]; peptide modifications: H3K115me2 H3K122me1, binder concentration: 500 nM",0.00852 ± 0.00012
same,peptide microarray binding signal,"[2]; peptide modifications: H3K115me2 H3K122me1, binder concentration: 10 nM",0.0224 ± 0.00092
same,peptide microarray binding signal,"[2]; peptide modifications: H3K115me2 H3K122me1, binder concentration: 100 nM",0.0286 ± 0.0023
same,peptide microarray binding signal,[3]; [13],0.0024 ± 0.00012
same,peptide microarray binding signal,[3]; [14],0.002853 ± 2.4e-05
same,peptide microarray binding signal,[4]; [13],0.0016 ± 2.9e-05
same,peptide microarray binding signal,[4]; [14],0.001441 ± 1.4e-05
B6,peptide microarray binding signal,"[1]; peptide modifications: H3K115me2 H3K122me2, binder concentration: 50 nM",0.003981 ± 1.6e-05
same,peptide microarray binding signal,"[1]; peptide modifications: H3K115me2 H3K122me2, binder concentration: 500 nM",0.00729 ± 0.00043
same,peptide microarray binding signal,"[2]; peptide modifications: H3K115me2 H3K122me2, binder concentration: 10 nM",0.0277 ± 0.0045
same,peptide microarray binding signal,"[2]; peptide modifications: H3K115me2 H3K122me2, binder concentration: 100 nM",0.0324 ± 0.0023
same,peptide microarray binding signal,[3]; [15],0.00387 ± 0.0014
same,peptide microarray binding signal,[3]; [16],0.00382 ± 0.00021
same,peptide microarray binding signal,[4]; [15],0.0021 ± 6.7e-05
same,peptide microarray binding signal,[4]; [16],0.002076 ± 1.9e-05
B7,peptide microarray binding signal,"[1]; peptide modifications: H3K115me2 H3K122me3, binder concentration: 50 nM",0.00401 ± 7.2e-05
same,peptide microarray binding signal,"[1]; peptide modifications: H3K115me2 H3K122me3, binder concentration: 500 nM",0.0105 ± 0.00042
same,peptide microarray binding signal,"[2]; peptide modifications: H3K115me2 H3K122me3, binder concentration: 10 nM",0.0258 ± 0.0013
same,peptide microarray binding signal,"[2]; peptide modifications: H3K115me2 H3K122me3, binder concentration: 100 nM",0.0359 ± 0.0052
same,peptide microarray binding signal,[3]; [17],0.00289 ± 0.00018
same,peptide microarray binding signal,[3]; [18],0.00274 ± 0.00017
same,peptide microarray binding signal,[4]; [17],0.0105 ± 0.0013
same,peptide microarray binding signal,[4]; [18],0.00536 ± 0.00056
B8,peptide microarray binding signal,"[1]; peptide modifications: H3K115me2 H3R116cit, binder concentration: 50 nM",0.00386 ± 8.5e-05
same,peptide microarray binding signal,"[1]; peptide modifications: H3K115me2 H3R116cit, binder concentration: 500 nM",0.008 ± 0.00037
same,peptide microarray binding signal,"[2]; peptide modifications: H3K115me2 H3R116cit, binder concentration: 10 nM",0.0196 ± 0.00092
same,peptide microarray binding signal,"[2]; peptide modifications: H3K115me2 H3R116cit, binder concentration: 100 nM",0.0271 ± 0.0013
same,peptide microarray binding signal,[3]; [19],0.00257 ± 8.7e-05
same,peptide microarray binding signal,[3]; [20],0.00211 ± 6.7e-05
same,peptide microarray binding signal,[4]; [19],0.00118 ± 5.6e-05
same,peptide microarray binding signal,[4]; [20],0.00133 ± 4e-05
B9,peptide microarray binding signal,"[1]; peptide modifications: H3K115me2 H3R116me1, binder concentration: 50 nM",0.00978 ± 0.00067
same,peptide microarray binding signal,"[1]; peptide modifications: H3K115me2 H3R116me1, binder concentration: 500 nM",0.0323 ± 0.001
same,peptide microarray binding signal,"[2]; peptide modifications: H3K115me2 H3R116me1, binder concentration: 10 nM",0.0352 ± 0.017
same,peptide microarray binding signal,"[2]; peptide modifications: H3K115me2 H3R116me1, binder concentration: 100 nM",0.0291 ± 0.0025
same,peptide microarray binding signal,[3]; [21],0.0244 ± 0.00081
same,peptide microarray binding signal,[3]; [22],0.0144 ± 0.0052
same,peptide microarray binding signal,[4]; [21],0.00761 ± 0.0024
same,peptide microarray binding signal,[4]; [22],0.0104 ± 0.00061
B10,peptide microarray binding signal,"[1]; peptide modifications: H3K115me2 H3R116me2a, binder concentration: 50 nM",0.00392 ± 0.00012
same,peptide microarray binding signal,"[1]; peptide modifications: H3K115me2 H3R116me2a, binder concentration: 500 nM",0.0121 ± 0.00062
same,peptide microarray binding signal,"[2]; peptide modifications: H3K115me2 H3R116me2a, binder concentration: 10 nM",0.013 ± 0.0011
same,peptide microarray binding signal,"[2]; peptide modifications: H3K115me2 H3R116me2a, binder concentration: 100 nM",0.015 ± 0.0041
same,peptide microarray binding signal,[3]; [23],0.00655 ± 0.00081
same,peptide microarray binding signal,[3]; [24],0.00291 ± 6.6e-05
same,peptide microarray binding signal,[4]; [23],0.00612 ± 0.00057
same,peptide microarray binding signal,[4]; [24],0.00346 ± 0.00033
